Assay [1] in a line: NCI Yeast Anticancer Drug Screen. Data for the rad50 strain (AID 155).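 Also: 0% = growth of vehicle-only cultures of the same strain.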 The conditions noted are these: S. cerevisiae rad50 strain growth inhibition, stronger effect = higher value. Put shortly:
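A DNA repair-deficient yeast mutant serves as the test organism; compound-induced growth inhibition is calculated against vehicle-treated cells.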

A short description of assay [2]: NCI Yeast Anticancer Drug Screen. Data for the mec2-1 strain (AID 157). The note with it: S. cerevisiae mec2-1 strain, stronger effect = higher value. Put shortly: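 Compounds were applied to mec2-1 yeast cells. Their growth was then compared with that of vehicle-treated cultures to give growth inhibition.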
Assay [3] in a line: NCI Yeast Anticancer Drug Screen. Data for the sgs1 mgt1 strain (AID 161).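 Also: 0% = growth of cultures given vehicle only.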 The conditions noted are these: S. cerevisiae sgs1 mgt1 strain, stronger effect = higher value. Put shortly: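 Percent growth inhibition was derived by comparing compound-exposed mutant yeast with vehicle-exposed cultures. The strain carries alterations in DNA damage repair.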
Assay [4] is described as follows: NCI Yeast Anticancer Drug Screen. Data for the cln2 rad14 strain (AID 165).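 Also: 0% = growth equal to vehicle treated cultures.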 The note with it: S. cerevisiae cln2 rad14 strain, stronger effect = higher value. Put shortly: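 Strain: cln2 rad14 yeast, altered in cell cycle control and DNA damage repair. Read-out: growth inhibition vs vehicle.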
Assay [5] can be described thus: NCI Yeast Anticancer Drug Screen. Data for the bub3 strain (AID 167). The note with it: S. cerevisiae bub3 mutant strain, stronger effect = higher value. Put shortly: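 Inhibition values come from growth of compound-treated mutant yeast normalised to vehicle-treated controls.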
The nature of assay [6]: NCI Yeast Anticancer Drug Screen. Data for the mlh1 rad18 strain (AID 175). The conditions noted are these: S. cerevisiae mlh1 rad18 strain growth inhibition, stronger effect = higher value. Put shortly: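 A repair-deficient yeast strain is exposed to test compound, and growth is scored relative to vehicle-treated controls.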
Where [7] appears, read: at 5.0 µM (retest, dose inferred, filed as 0.5).
The mark [8] stands for this setting: at 50.0 µM (retest, dose inferred, filed as 5.0).

Compounds without any hit were thinned out: in the full panel of roughly 79,000, 15% have a hit. A number with no mark means an inactive call. Activity calls are given as the source filed them. Rule as the data show it: active = growth inhibition above about 70%; inactive = the rest.

Turning to `CC1=C(C)C(=O)C(CNCc2ccccc2)=[C-]C1=O.[Co].[c-]1[c-][c-][cH-][c-]1`, the growth inhibition was 6% in assay [1] (setting [7]); -13% in assay [1] (setting [8]); 45.8% in assay [1] (at 50.0 µM); -3% in assay [2] (setting [7]); 26% in assay [2] (setting [8]); 35.6% in assay [2] (at 50.0 µM). For the same compound, the growth inhibition in assay [3] (setting [7]) is 5%; in assay [3] (setting [8]), 19%; in assay [3] (at 50.0 µM), 44.8%; in assay [4] (setting [7]), 7%; in assay [4] (setting [8]), 10%; in assay [4] (at 50.0 µM), 51.1%. Besides, the growth inhibition in assay [5] (setting [7]) was 11%; in assay [5] (setting [8]) it was 15%; in assay [5] (at 50.0 µM), 19.1%; in assay [6] (setting [7]) it was 6%; in assay [6] (setting [8]), 3%; in assay [6] (at 50.0 µM), 32.3%.
For `Oc1ccc2c(c1)Cc1cc(Br)ccc1-2`, the growth inhibition is 3% in assay [1] (setting [7]); 99% (active) in assay [1] (setting [8]); 98.5% (active) in assay [1] (at 50.0 µM); -6% in assay [2] (setting [7]); 99% (active) in assay [2] (setting [8]); 98.9% (active) in assay [2] (at 50.0 µM). Moreover, the growth inhibition in assay [3] (setting [7]) is 7%; in assay [3] (setting [8]), 80% (active); in assay [3] (at 50.0 µM), 98.6% (active); in assay [4] (setting [7]), -5%; in assay [4] (setting [8]), 99% (active); in assay [4] (at 50.0 µM) it was 97.8% (active). For the same compound, the growth inhibition in assay [5] (setting [7]) was 24%; in assay [5] (setting [8]), 99% (active); in assay [5] (at 50.0 µM), 98.5% (active); in assay [6] (setting [7]), -11%; in assay [6] (setting [8]), 99% (active); in assay [6] (at 50.0 µM), 98.2% (active).
Turning to `CCOC(=O)/C(=C\c1ccc(Br)cc1)C(C)=O`, the growth inhibition in assay [1] (setting [7]) is 28%; in assay [1] (setting [8]), 98% (active); in assay [1] (at 50.0 µM) it was 92.5% (active); in assay [2] (setting [7]), 29%; in assay [2] (setting [8]), 99% (active); in assay [2] (at 50.0 µM) it was 94.2% (active). For the same compound, the growth inhibition was 48% in assay [3] (setting [7]); 98% (active) in assay [3] (setting [8]); 93.5% (active) in assay [3] (at 50.0 µM); 34% in assay [4] (setting [7]); 98% (active) in assay [4] (setting [8]); 92.5% (active) in assay [4] (at 50.0 µM). In addition, the growth inhibition was 71% (active) in assay [5] (setting [7]); 99% (active) in assay [5] (setting [8]); 92.3% (active) in assay [5] (at 50.0 µM); 70% (active) in assay [6] (setting [7]); 99% (active) in assay [6] (setting [8]); 91.7% (active) in assay [6] (at 50.0 µM).
As for `CN(C)c1cc(N(C)C)c2cc(-c3ccccc3)sc2n1`, the growth inhibition in assay [1] (setting [7]) is 11%; in assay [1] (setting [8]), 98% (active); in assay [1] (at 50.0 µM), 75.7% (active); in assay [2] (setting [7]) it was 3%; in assay [2] (setting [8]), 99% (active); in assay [2] (at 50.0 µM) it was 17.2%. Moreover, the growth inhibition in assay [3] (setting [7]) is 5%; in assay [3] (setting [8]) it was 95% (active); in assay [3] (at 50.0 µM), 94.6% (active); in assay [4] (setting [7]), -11%; in assay [4] (setting [8]), 82% (active); in assay [4] (at 50.0 µM) it was 7.65%. The growth inhibition in assay [5] (setting [7]) is -5%; in assay [5] (setting [8]), 93% (active); in assay [5] (at 50.0 µM), 64%; in assay [6] (setting [7]), 1%; in assay [6] (setting [8]), 94% (active); in assay [6] (at 50.0 µM), 63%.
On to `CC1(C)CC(N(C(=O)/C=C/c2ccc([N+](=O)[O-])o2)C2CCCCC2)CC(C)(C)N1`, for which the growth inhibition in assay [1] (setting [7]) is -5%; in assay [1] (setting [8]), 97% (active); in assay [1] (at 50.0 µM), 5.6%; in assay [2] (setting [7]) it was -3%; in assay [2] (setting [8]), 98% (active); in assay [2] (at 50.0 µM), 13.9%. Moreover, the growth inhibition is -2% in assay [3] (setting [7]); 99% (active) in assay [3] (setting [8]); 40.2% in assay [3] (at 50.0 µM); -6% in assay [4] (setting [7]); 97% (active) in assay [4] (setting [8]); 25.1% in assay [4] (at 50.0 µM). Moreover, the growth inhibition is -4% in assay [5] (setting [7]); 99% (active) in assay [5] (setting [8]); 7.95% in assay [5] (at 50.0 µM); -1% in assay [6] (setting [7]); 97% (active) in assay [6] (setting [8]); 85% (active) in assay [6] (at 50.0 µM).
With `O=c1cccccc1O.O=c1cccccc1O.O=c1cccccc1O.[Ru]`, the growth inhibition is 29% in assay [1] (setting [7]); 64% in assay [1] (setting [8]); 87.5% (active) in assay [1] (at 50.0 µM); 32% in assay [2] (setting [7]); 90% (active) in assay [2] (setting [8]); 96.2% (active) in assay [2] (at 50.0 µM). The growth inhibition in assay [3] (setting [7]) is 49%; in assay [3] (setting [8]), 81% (active); in assay [3] (at 50.0 µM), 91.5% (active); in assay [4] (setting [7]), 11%; in assay [4] (setting [8]), 36%; in assay [4] (at 50.0 µM) it was 26.4%. For the same compound, the growth inhibition in assay [5] (setting [7]) is -11%; in assay [5] (setting [8]) it was -9%; in assay [5] (at 50.0 µM) it was 15.8%; in assay [6] (setting [7]), 55%; in assay [6] (setting [8]) it was 81% (active); in assay [6] (at 50.0 µM), 95.1% (active).
In the case of `COc1ccc(C2c3cn[nH]c3CC3CCCCC32)cc1` (stereo not given), the growth inhibition was 25% in assay [1] (setting [7]); 98% (active) in assay [1] (setting [8]); 75.8% (active) in assay [1] (at 50.0 µM); -8% in assay [2] (setting [7]); 99% (active) in assay [2] (setting [8]); 83.8% (active) in assay [2] (at 50.0 µM). In addition, the growth inhibition in assay [3] (setting [7]) is 9%; in assay [3] (setting [8]), 98% (active); in assay [3] (at 50.0 µM), 85.5% (active); in assay [4] (setting [7]) it was 31%; in assay [4] (setting [8]) it was 99% (active); in assay [4] (at 50.0 µM), 89.8% (active). The growth inhibition in assay [5] (setting [7]) is -20%; in assay [5] (setting [8]) it was 99% (active); in assay [5] (at 50.0 µM) it was 88.3% (active); in assay [6] (setting [7]), 8%; in assay [6] (setting [8]) it was 98% (active); in assay [6] (at 50.0 µM), 90.7% (active).
Take `Cc1ccc(SC2C(=O)C3(C)CCC2C3(C)C)cc1` (stereo not given): the growth inhibition in assay [1] (setting [7]) is -1%; in assay [1] (setting [8]), 32%; in assay [1] (at 50.0 µM) it was 64.2%; in assay [2] (setting [7]), -1%; in assay [2] (setting [8]), 27%; in assay [2] (at 50.0 µM), 28.8%. Further, the growth inhibition in assay [3] (setting [7]) was -2%; in assay [3] (setting [8]) it was 44%; in assay [3] (at 50.0 µM), 72.2% (active); in assay [4] (setting [7]), -1%; in assay [4] (setting [8]) it was 1%; in assay [4] (at 50.0 µM) it was -21.7%. Further, the growth inhibition in assay [5] (setting [7]) is 2%; in assay [5] (setting [8]), 28%; in assay [5] (at 50.0 µM), 37.5%; in assay [6] (setting [7]), 0%; in assay [6] (setting [8]), 52%; in assay [6] (at 50.0 µM), 82% (active).
Take `Cc1cn(C2OC(CO)C(O)C(O)C2N)c(=O)[nH]c1=O` (stereo not given): the growth inhibition in assay [1] (setting [7]) is 0%; in assay [1] (setting [8]), -2%; in assay [1] (at 50.0 µM), 86.5% (active); in assay [2] (setting [7]) it was 3%; in assay [2] (setting [8]), 10%; in assay [2] (at 50.0 µM) it was 70.3% (active). Further, the growth inhibition in assay [3] (setting [7]) is 1%; in assay [3] (setting [8]), 8%; in assay [3] (at 50.0 µM) it was 56.5%; in assay [4] (setting [7]), -4%; in assay [4] (setting [8]), 0%; in assay [4] (at 50.0 µM) it was 61.6%. Also, the growth inhibition in assay [5] (setting [7]) was -8%; in assay [5] (setting [8]), -13%; in assay [5] (at 50.0 µM), 93.9% (active); in assay [6] (setting [7]) it was -4%; in assay [6] (setting [8]), -3%; in assay [6] (at 50.0 µM), 92.5% (active).
Regarding `CC(=O)Nc1ccc(/C=C2/NC(=S)N(/C=C3\C(=O)Oc4ccccc4C3=O)C2=O)cc1`, the growth inhibition in assay [1] (setting [7]) was -10%; in assay [1] (setting [8]) it was 50%; in assay [1] (at 50.0 µM) it was 70.7% (active); in assay [2] (setting [7]) it was -19%; in assay [2] (setting [8]) it was 60%; in assay [2] (at 50.0 µM), 76.5% (active). The growth inhibition in assay [3] (setting [7]) is -6%; in assay [3] (setting [8]) it was 29%; in assay [3] (at 50.0 µM), 78.7% (active); in assay [4] (setting [7]), -15%; in assay [4] (setting [8]), 64%; in assay [4] (at 50.0 µM), 86% (active). Further, the growth inhibition was -12% in assay [5] (setting [7]); 36% in assay [5] (setting [8]); 67.2% in assay [5] (at 50.0 µM); -9% in assay [6] (setting [7]); 44% in assay [6] (setting [8]); 76.2% (active) in assay [6] (at 50.0 µM).
